The source of these data is PubChem BioAssay (Tox21).

Assay [1] can be described thus: qHTS assay to identify small molecule antagonists of the estrogen related receptor (ERR) signaling pathway from Tox21 library - cell viability counter screen (AID 1224834). Also: nearly all actives have a fitted effect of over 30% in size. The essentials: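 Fluorescence from CellTiter-Fluor gives the viability read-out, taken 30 min after reagent addition. Before that, ERR cells seeded 6 h earlier were incubated with compounds for 17.5 h at 37 C.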

For assay [2], the target named is Luciferin 4-monooxygenase (Photinus pyralis) (UniProt P08659). As to the kind of experiment: qHTS assay to identify small molecule inhibitors of firefly luciferase (AID 1224835). Also: nearly all actives have a fitted effect of over 25% in size. Also: potency is read from the fitted curve at half-maximal effect. The essentials: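 Biochemical qHTS: compounds run as interplate titrations against purified firefly enzyme, with D-luciferin and ATP each at its KM concentration. Light output recorded by CCD imaging.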
Chain of Luciferin 4-monooxygenase (Photinus pyralis) (P08659 whole entry, looked up): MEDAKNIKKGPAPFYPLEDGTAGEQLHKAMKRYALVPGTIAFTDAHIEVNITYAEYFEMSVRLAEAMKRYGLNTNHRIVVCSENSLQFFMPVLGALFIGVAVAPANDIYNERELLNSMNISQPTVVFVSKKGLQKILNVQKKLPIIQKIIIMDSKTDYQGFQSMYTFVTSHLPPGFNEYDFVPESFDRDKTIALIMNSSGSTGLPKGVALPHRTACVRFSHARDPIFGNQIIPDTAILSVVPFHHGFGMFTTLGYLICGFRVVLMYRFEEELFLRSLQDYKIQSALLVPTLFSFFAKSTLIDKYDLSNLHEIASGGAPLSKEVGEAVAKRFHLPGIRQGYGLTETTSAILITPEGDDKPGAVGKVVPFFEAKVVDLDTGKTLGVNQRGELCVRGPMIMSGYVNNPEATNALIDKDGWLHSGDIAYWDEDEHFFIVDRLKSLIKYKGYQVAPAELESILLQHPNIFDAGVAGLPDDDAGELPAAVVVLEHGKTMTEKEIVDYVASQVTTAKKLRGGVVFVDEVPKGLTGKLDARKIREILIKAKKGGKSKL
Background: In qHTS, concentration-response curves come from the screen itself.

Assay [3] in a line: qHTS assay to identify small molecule agonists of the constitutive androstane receptor (CAR) signaling pathway - cell viability counter screen (AID 1224836). Also: series mostly up to about 92 µM; nearly all actives have a fitted effect of over 45% in size. The essentials: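 Counter screen multiplexed with the CAR reporter readout: HepG2 cells co-transfected with hCAR and the CYP2B6-2.2kb construct receive a 15-concentration compound series and 0.75 uM PK11195 (final), then CellTiter-Fluor fluorescence is read after 23 h.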

Assay [4] can be described thus: qHTS assay to identify small molecule antagonists of the constitutive androstane receptor (CAR) signaling pathway - cell viability counter screen (AID 1224837). Also: series mostly up to about 92 µM; nearly all actives have a fitted effect of over 45% in size. The essentials:
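HepG2-CYP2B6-hCAR cells, 2500/well, 4 hr pre-incubation; compound titration, 15 conc.; CITCO 50 nM final; 23 hr, 37 C/5% CO2; CellTiter-Fluor, fluorescence intensity.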

Assay [5] can be described thus: qHTS assay to identify small molecule antagonists of the estrogen related receptor signaling pathway with the pleiotropic PPARgamma coactivator (PGC) from Tox21 10K library - cell viability counter screen (AID 1224840; active = well fitted cell-killing curve with a large enough effect in the repeat runs, not every such curve was filed as active; also: nearly all actives have a fitted effect of over 40% in size). A digest of the protocol:
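PGC/ERR cells, 2,000/well; 6 h pre-incubation 37 C/5% CO2; cpd in DMSO via pin tool; 17.5 h 37 C; CellTiter-Fluor, 30 min; fluorescence.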

Assay [6] in a line: qHTS assay to identify small molecule agonists of the hypoxia (HIF-1) signaling pathway - cell viability counter screen (AID 1224844; calls by dose curve; also: nearly all actives have a fitted effect of over 50% in size). A digest of the protocol: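 ME-180 HRE-bla cells, 2,000/well, 0.5% dialyzed FBS; 5 hr settle, 17 hr compound at 37C/5% CO2; CCF4-AM reporter read first, then CellTiter-Glo luminescence after 30 min RT.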
A short description of assay [7]: qHTS assay to identify small molecule agonists of H2AX (AID 1224845; active = well fitted activation curve with a large enough effect in the signal ratio in the repeat runs, not every such curve was filed as active; the % refers to the signal ratio). The essentials:
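Wild-type CHO-K1 cells, plated overnight, exposed 3hr at 37C to 15 concentrations (0.76% DMSO final). Lysed, then HTRF anti-pH2AX (S139) cryptate and anti-H2AX-d2 antibodies, 24 hr room temperature; 665/620 nm emission read.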

The nature of assay [8]: qHTS assay to identify small molecule agonists of the hypoxia (HIF-1) signaling pathway (AID 1224846; active = well fitted activation curve with a large enough effect in the signal ratio in the repeat runs, not every such curve was filed as active; the % refers to the signal ratio). The essentials:
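Cell line: CellSensor HRE-bla ME-180; 2,000 cells/well; 0.5% dialyzed FBS; 5 h preincubation; DMSO compound pin transfer; 17 h, 37C, 5% CO2; CCF4-AM added; bla FRET signal scored for activation.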

Assay [9] is described as follows: qHTS assay to identify small molecule agonists of H2AX - cell viability counter screen (AID 1224847; calls by dose curve; also: top concentration of the series differs between compounds; nearly all actives have a fitted effect of over 30% in size). The essentials:
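We seed wild-type CHO-K1 cells overnight, treat them for 3 hr at 37C with compounds in 15-concentration series, and quantify remaining viability by CellTiter-Glo luminescence.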

Assay [10] can be described thus: qHTS RealTime-Glo MT Cell Viability Assay in HepG2 cells - 24 hour (AID 1224867). Also: nearly all actives have a fitted effect of over 50% in size. The essentials: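 HepG2 suspension premixed with RealTime-Glo reagents is plated at 600 cells per well and left 5 h at 37 C/5% CO2. Compounds in DMSO then go in, and bioluminescence reflecting viable cell number is recorded over 40 h.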
A short description of assay [11]: qHTS RealTime-Glo MT Cell Viability Assay in HEK293 cells - 32 hour (AID 1224868). Also: top concentration of the series differs between compounds; nearly all actives have a fitted effect of over 50% in size. A digest of the protocol:
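Reads taken at 0, 8, 16, 24, 32 and 40 h from the same wells. HEK293 cells (600/well) carried RealTime-Glo reagents from seeding, with compound added after a 5 h settle at 37 C.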

A short description of assay [12]: A CellTox Green Cytotoxicity Assay to monitor cytotoxicity in HEK293 cells - 0 hour (AID 1224869). Also: nearly all actives have a fitted effect of over 50% in size. A digest of the protocol: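 Nonlytic real-time cytotoxicity: HEK293 + CellTox Green reagent plated, 5 h preincubation, pintool compound addition (23 nL in DMSO), 37 C for 40 h, fluorescence measured at successive time points.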
Assay [13] in a line: qHTS RealTime-Glo MT Cell Viability Assay in HepG2 cells - 40 hour (AID 1224870). Also: nearly all actives have a fitted effect of over 50% in size. The essentials: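 HepG2 cells (600/well) mixed with RealTime-Glo MT reagent, settled 5 h at 37 C/5% CO2 before compound addition. Nonlytic NanoLuc luminescence from viable-cell prosubstrate reduction read repeatedly during 40 h treatment at 37 C.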
The target of assay [14] is Thyrotropin receptor (Homo sapiens) (UniProt P16473). Nature of the assay: qHTS assay to identify small molecule agonists of the thyroid stimulating hormone receptor (TSHR) signaling pathway (AID 1224843; calls by dose curve; also: nearly all actives have a fitted effect of over 45% in size). The essentials:
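TSHR-HEK293 cells in agonist mode, 30 min room-temperature step, then cAMP measured by competitive HTRF (cAMP-d2 with anti-cAMP cryptate) after 1 h at room temperature. Tested at 15 concentrations in triplicate.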

Assay [15] has as its target Nuclear receptor subfamily 1 group I member 3 (Homo sapiens) (UniProt Q14994). Nature of the assay: qHTS assay to identify small molecule antagonists of the constitutive androstane receptor (CAR) signaling pathway (AID 1224838).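 Also: HepG2 cells stably expressing hCAR with CYP2B6 luciferase reporter stimulated by CITCO; nearly all actives have a fitted effect of over 40% in size.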 A digest of the protocol: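 HepG2-CYP2B6-hCAR cells; 4 h pre-incubation; cpd (15 conc) + CITCO 50 nM final; 24 h, 37 C/5% CO2; ONE-Glo, luminescence.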

The target is the same in assay [16]. Nature of the assay: qHTS assay to identify small molecule agonists of the constitutive androstane receptor (CAR) signaling pathway (AID 1224839). Also: series mostly up to about 92 µM; nearly all actives have a fitted effect of over 15% in size. A digest of the protocol: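 A 15-concentration quantitative screen uses HepG2 cells co-transfected stably with human CAR and CYP2B6-2.2kb reporter. Treatment lasts 24 h with 0.75 uM PK11195 final present; ONE-Glo luminescence is the signal.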

Molecules are shown by their SMILES. Where “and” joins values, the source holds several entries; their conditions need not be identical. Identical values can stand only once. Results filed as inconclusive are left out. Calls of active or inactive are those of the source. Unless noted, calls follow the shape of the dose curve; as a rule, active = well fitted curve in the direction sought with a large enough effect in the repeat runs; inconclusive = weak or mixed curves; inactive = no such curve, though single readings can be large; an effect the other way counts as inactive or inconclusive.

Chain of Nuclear receptor subfamily 1 group I member 3 (Homo sapiens) (Q14994 whole entry, looked up): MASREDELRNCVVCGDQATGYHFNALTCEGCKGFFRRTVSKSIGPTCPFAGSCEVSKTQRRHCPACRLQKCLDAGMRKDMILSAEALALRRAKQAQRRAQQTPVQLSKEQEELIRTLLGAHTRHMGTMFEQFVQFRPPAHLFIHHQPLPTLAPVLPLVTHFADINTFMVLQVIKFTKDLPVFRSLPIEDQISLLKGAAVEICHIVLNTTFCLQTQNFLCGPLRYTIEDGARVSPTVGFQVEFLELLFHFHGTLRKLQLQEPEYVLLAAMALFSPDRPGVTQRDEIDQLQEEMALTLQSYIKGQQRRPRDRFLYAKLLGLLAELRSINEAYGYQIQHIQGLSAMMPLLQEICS
Chain of Thyrotropin receptor (Homo sapiens) (P16473 whole entry, looked up): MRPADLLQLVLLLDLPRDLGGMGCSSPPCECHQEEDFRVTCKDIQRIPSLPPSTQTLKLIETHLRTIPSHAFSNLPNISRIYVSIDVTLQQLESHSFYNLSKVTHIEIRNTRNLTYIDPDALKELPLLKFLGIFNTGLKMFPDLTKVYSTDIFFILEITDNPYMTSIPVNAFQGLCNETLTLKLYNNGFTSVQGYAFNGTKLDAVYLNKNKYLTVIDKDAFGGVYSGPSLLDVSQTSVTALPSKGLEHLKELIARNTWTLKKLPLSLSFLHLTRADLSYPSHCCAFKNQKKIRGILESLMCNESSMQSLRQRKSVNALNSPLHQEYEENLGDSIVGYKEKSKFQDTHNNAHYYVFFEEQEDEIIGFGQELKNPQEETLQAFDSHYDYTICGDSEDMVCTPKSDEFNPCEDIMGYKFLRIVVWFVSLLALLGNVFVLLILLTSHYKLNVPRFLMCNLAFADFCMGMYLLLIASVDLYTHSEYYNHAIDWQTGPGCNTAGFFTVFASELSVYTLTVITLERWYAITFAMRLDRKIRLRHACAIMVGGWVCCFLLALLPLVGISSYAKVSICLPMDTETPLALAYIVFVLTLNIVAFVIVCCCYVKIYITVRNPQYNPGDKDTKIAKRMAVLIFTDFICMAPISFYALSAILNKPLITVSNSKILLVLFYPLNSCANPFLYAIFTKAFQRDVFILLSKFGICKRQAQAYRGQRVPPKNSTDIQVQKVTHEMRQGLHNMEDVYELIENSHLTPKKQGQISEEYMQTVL

On to `C#CC(O)(C=CCl)CC` (stereo unspecified), for which the Potency entry in assay [1], in assay [2], in assay [3], in assay [4], in [5] and in [6] was “inactive” each time. Also, the Potency result in [7], in assay [9], in assay [10], in [11], in assay [12] and in [13] was “inactive” each time. Further, the outcome in assay [8] was inactive.

Consider `CCCBr`, for which the Potency entry in assay [1], in [2], in assay [3], in assay [4], in assay [5] and in [14] was “inactive” each time. For the same molecule, the Potency entry in [7], in assay [9], in [10], in assay [11], in assay [12] and in assay [13] was “inactive” each time. In assay [8], the molecule was called inactive.

Take `O=CC=O`: the Potency entry in assay [1], in assay [2], in [3], in assay [4], in assay [15] and in assay [5] was “inactive” in each case. Besides, the Potency result in assay [7], in [9], in [10], in [11] and in assay [13] was “inactive” each time. In assay [8], the molecule was called inactive.

Consider `CCOC(=O)C1OC1(C)c1ccccc1` (stereo unspecified), for which the Potency entry in assay [1], in assay [2], in assay [3], in assay [4], in [15] and in assay [6] was “inactive” each time. In addition, the Potency entry in assay [7], in [9], in assay [10], in assay [11], in [12] and in assay [13] was “inactive” in each case. Moreover, in [8], the molecule was called inactive.

Turning to `CCOP(=O)(SC(C)CC)N1CCSC1=O` (stereo unspecified), the Potency result in [1], in assay [2], in [3], in assay [4], in assay [16] and in assay [6] was “inactive” throughout. Moreover, the Potency entry in assay [7], in assay [9], in assay [10], in assay [11], in assay [12] and in assay [13] was “inactive” each time. For the same molecule, the call in assay [8] was inactive.

Consider `CCC(C)(C)O`, for which the Potency entry in assay [1], in assay [2], in assay [3], in assay [4], in [15] and in assay [5] was “inactive” in each case. The Potency result in [14], in assay [6], in assay [7], in assay [9], in assay [10] and in [11] was “inactive” in each case. Besides, the Potency result in [12] and in assay [13] was “inactive” throughout. The outcome in assay [8] was inactive.

On to `c1ccc2sc(SNC3CCCCC3)nc2c1`, for which the Potency entry in assay [1], in assay [3], in [4], in assay [15], in assay [5] and in [14] was “inactive” in each case. Moreover, the Potency result in assay [7], in assay [9], in assay [10], in assay [11] and in assay [13] was “inactive” each time. Besides, in assay [2], the Potency is 11.1 µM (active) and 22.4 µM (active). For the same molecule, the outcome in [8] was inactive.

On to `CC(C)OC(=O)Cc1ccccc1`, for which the Potency entry in assay [1], in assay [2], in [3], in assay [4], in assay [5] and in assay [6] was “inactive” in each case. The Potency result in assay [7], in assay [9], in assay [10], in assay [11] and in assay [13] was “inactive” in each case. Besides, the molecule was called inactive in assay [8].

Consider `CC(Cl)C(=O)O` (stereo unspecified), for which the Potency entry in assay [1], in assay [2], in assay [3], in assay [4], in [15] and in assay [14] was “inactive” each time. In addition, the Potency entry in assay [6], in assay [7], in assay [9], in assay [10], in assay [11] and in [12] was “inactive” in each case. In assay [13], the Potency result was “inactive”. Further, the molecule was classed as inactive in assay [8].

`CCCCC(CC)CO[N+](=O)[O-]` (stereo unspecified): the Potency result in assay [1], in assay [2], in assay [3], in [4], in [14] and in assay [6] was “inactive” throughout. The Potency entry in [7], in [9], in assay [10], in assay [11], in [12] and in assay [13] was “inactive” each time. In addition, the call in [8] was inactive.
